# In PubChem BioAssay (NCI):
# Compounds without any hit were thinned out: in the full panel of roughly 79,000, 15% have a hit. Values without a mark were called inactive. Activity calls are given as the source filed them. Cut-off read from the data, not from the text of the source: active = growth inhibition above about 70%; inactive = the rest.
# How the values were obtained:
# [1] = NCI Yeast Anticancer Drug Screen. Data for the rad52 strain (AID 147);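 note: 0% = growth of vehicle-treated control cultures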; details: S. cerevisiae rad52 mutant growth inhibition, active compounds read high
# Method in brief: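 Genetically altered yeast (DNA damage repair defect) treated with compound; inhibition calculated relative to vehicle.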
# [2] = NCI Yeast Anticancer Drug Screen. Data for the wt1 strain (AID 149);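 note: 0% = growth of vehicle-treated wt1 cultures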; details: S. cerevisiae wt1 strain (SPY 50644) growth inhibition, active compounds read high
# Method in brief: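 Measured: growth of wt1 yeast under compound versus vehicle treatment, reported as inhibition.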
# [3] = NCI Yeast Anticancer Drug Screen. Data for the rad50EPP+ strain (AID 151);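 note: 0% = growth of vehicle-treated control cultures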; details: S. cerevisiae rad50 mutant strain, active compounds read high
# Method in brief: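 Strain rad50EPP+; compound exposure; % growth inhibition vs vehicle.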
# [4] = NCI Yeast Anticancer Drug Screen. Data for the mgt1 strain (AID 153); details: S. cerevisiae mgt1 mutant growth inhibition, active compounds read high
# Method in brief: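 Read-out: yeast growth inhibition vs vehicle control. Strain mgt1, drawn from a panel altered in DNA damage repair or cell cycle control.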
# [5] = NCI Yeast Anticancer Drug Screen. Data for the rad50 strain (AID 155);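 note: 0% = growth of vehicle-only cultures of the same strain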; details: S. cerevisiae rad50 strain growth inhibition, active compounds read high
# Method in brief: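 Growth of the mutant yeast was measured after compound exposure and referenced to vehicle-treated cultures.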
# [6] = NCI Yeast Anticancer Drug Screen. Data for the mec2-1 strain (AID 157); details: S. cerevisiae mec2-1 strain, active compounds read high
# Method in brief: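 Cells of the genetically defined mec2-1 yeast strain are incubated with test compound. Inhibition of growth is calculated against vehicle-treated controls.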
# [7] = NCI Yeast Anticancer Drug Screen. Data for the rad14 strain (AID 159);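 note: 0% = growth of vehicle-treated control cultures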; details: S. cerevisiae rad14 strain growth inhibition, active compounds read high
# Method in brief: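 Here, inhibition of yeast growth was measured after compound exposure, using a strain with a genetic defect in DNA damage repair and vehicle-treated cultures as the reference.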
# [8] = NCI Yeast Anticancer Drug Screen. Data for the sgs1 mgt1 strain (AID 161);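 note: 0% = growth of cultures given vehicle only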; details: S. cerevisiae sgs1 mgt1 strain, active compounds read high
# Method in brief: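 Read-out: growth inhibition vs vehicle controls. Cells: mutant yeast strain deficient in DNA damage repair.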
# [9] = NCI Yeast Anticancer Drug Screen. Data for the CLN2oe strain (AID 163);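 note: 0% = growth of vehicle-only control cultures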; details: S. cerevisiae CLN2oe strain, active compounds read high
# Method in brief: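 Strain altered in cell-cycle control, incubated with compound; growth compared to solvent-treated controls.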
# [10] = NCI Yeast Anticancer Drug Screen. Data for the cln2 rad14 strain (AID 165);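 note: 0% = growth equal to vehicle treated cultures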; details: S. cerevisiae cln2 rad14 strain, active compounds read high
# Method in brief: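 The screen exposed genetically defined yeast (cln2 rad14) to test compounds and scored growth inhibition relative to vehicle-treated controls.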
# [11] = NCI Yeast Anticancer Drug Screen. Data for the bub3 strain (AID 167); details: S. cerevisiae bub3 mutant strain, active compounds read high
# Method in brief: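 Whole-cell yeast assay. The mutant strain was incubated with compounds, and growth inhibition was determined by comparison with vehicle-treated cells.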
# [12] = NCI Yeast Anticancer Drug Screen. Data for the wt2 strain (AID 169);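 note: 0% = growth of vehicle-treated yeast cultures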; details: S. cerevisiae wt2 strain growth inhibition, active compounds read high
# Method in brief: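 Steps: yeast strain treated with compound; growth recorded; inhibition calculated relative to cultures given vehicle alone.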
# [13] = NCI Yeast Anticancer Drug Screen. Data for the mlh1 strain (AID 171);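 note: 0% = growth of vehicle-treated control cultures of the same strain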; details: S. cerevisiae mlh1 strain growth inhibition, active compounds read high
# Method in brief: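 Yeast screen: mutant strain plus compound, growth scored against vehicle control wells.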
# [14] = NCI Yeast Anticancer Drug Screen. Data for the sgs1 strain (AID 173);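 note: 0% = growth of vehicle-only control cultures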; details: S. cerevisiae sgs1 mutant, active compounds read high
# Method in brief: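 Inhibition of yeast growth served as the measure. The mutant strain was treated with each compound, and growth was normalised to cultures receiving vehicle alone.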
# [15] = NCI Yeast Anticancer Drug Screen. Data for the mlh1 rad18 strain (AID 175); details: S. cerevisiae mlh1 rad18 strain growth inhibition, active compounds read high
# Method in brief: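 Compound-treated yeast growth, normalised to vehicle controls. Strain bears defined DNA repair mutations.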
# [16] = NCI Yeast Anticancer Drug Screen. Data for the rad18 strain (AID 177); details: S. cerevisiae rad18 mutant growth inhibition, active compounds read high
# Method in brief: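 Inhibition values reflect reduced yeast growth compared with vehicle-treated controls, using a strain engineered with a DNA damage repair defect.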
# [17] = at 5.0 µM (retest, dose inferred, filed as 0.5)
# [18] = at 50.0 µM (retest, dose inferred, filed as 5.0)
smiles,measurement,setting,value
CN(C)CCCCN1c2ccccc2Sc2ccc(N=[N+]=[N-])cc21,growth inhibition,[1]; at 1.2 µM,29%
same,growth inhibition,[1]; at 3.7 µM,37%
same,growth inhibition,[1]; at 11.0 µM,45%
same,growth inhibition,[1]; at 33.0 µM,49%
same,growth inhibition,[1]; at 100.0 µM,99% (active)
same,growth inhibition,[2]; at 1.2 µM,23%
same,growth inhibition,[2]; at 3.7 µM,36%
same,growth inhibition,[2]; at 11.0 µM,36%
same,growth inhibition,[2]; at 33.0 µM,47%
same,growth inhibition,[2]; at 100.0 µM,99% (active)
same,growth inhibition,[3]; at 1.2 µM,24%
same,growth inhibition,[3]; at 3.7 µM,20%
same,growth inhibition,[3]; at 11.0 µM,23%
same,growth inhibition,[3]; at 33.0 µM,23%
same,growth inhibition,[3]; at 100.0 µM,80% (active)
same,growth inhibition,[4]; at 1.2 µM,19%
same,growth inhibition,[4]; at 3.7 µM,20%
same,growth inhibition,[4]; at 11.0 µM,31%
same,growth inhibition,[4]; at 33.0 µM,51%
same,growth inhibition,[4]; at 100.0 µM,99% (active)
same,growth inhibition,[5]; at 1.2 µM,6%
same,growth inhibition,[5]; at 3.7 µM,20%
same,growth inhibition,[5]; [17],91% (active)
same,growth inhibition,[5]; at 11.0 µM,15%
same,growth inhibition,[5]; at 33.0 µM,47%
same,growth inhibition,[5]; [18],99% (active)
same,growth inhibition,[5]; at 50.0 µM,84.2% (active)
same,growth inhibition,[5]; at 100.0 µM,98% (active)
same,growth inhibition,[6]; at 1.2 µM,33%
same,growth inhibition,[6]; at 3.7 µM,31%
same,growth inhibition,[6]; [17],33%
same,growth inhibition,[6]; at 11.0 µM,36%
same,growth inhibition,[6]; at 33.0 µM,42%
same,growth inhibition,[6]; [18],99% (active)
same,growth inhibition,[6]; at 50.0 µM,79.2% (active)
same,growth inhibition,[6]; at 100.0 µM,99% (active)
same,growth inhibition,[7]; at 1.2 µM,0%
same,growth inhibition,[7]; at 3.7 µM,8%
same,growth inhibition,[7]; at 11.0 µM,19%
same,growth inhibition,[7]; at 33.0 µM,55%
same,growth inhibition,[7]; at 100.0 µM,99% (active)
same,growth inhibition,[8]; [17],-16%
same,growth inhibition,[8]; [18],99% (active)
same,growth inhibition,[8]; at 50.0 µM,90.5% (active)
same,growth inhibition,[9]; at 1.2 µM,19%
same,growth inhibition,[9]; at 3.7 µM,18%
same,growth inhibition,[9]; at 11.0 µM,24%
same,growth inhibition,[9]; at 33.0 µM,39%
same,growth inhibition,[9]; at 100.0 µM,98% (active)
same,growth inhibition,[10]; [17],8%
same,growth inhibition,[10]; [18],99% (active)
same,growth inhibition,[10]; at 50.0 µM,89.5% (active)
same,growth inhibition,[11]; at 1.2 µM,-8%
same,growth inhibition,[11]; at 3.7 µM,-10%
same,growth inhibition,[11]; [17],4%
same,growth inhibition,[11]; at 11.0 µM,-14%
same,growth inhibition,[11]; at 33.0 µM,14%
same,growth inhibition,[11]; [18],98% (active)
same,growth inhibition,[11]; at 50.0 µM,72% (active)
same,growth inhibition,[11]; at 100.0 µM,98% (active)
same,growth inhibition,[12]; at 1.2 µM,-8%
same,growth inhibition,[12]; at 3.7 µM,-15%
same,growth inhibition,[12]; at 11.0 µM,-14%
same,growth inhibition,[12]; at 33.0 µM,46%
same,growth inhibition,[12]; at 100.0 µM,99% (active)
same,growth inhibition,[13]; at 1.2 µM,32%
same,growth inhibition,[13]; at 3.7 µM,31%
same,growth inhibition,[13]; at 11.0 µM,35%
same,growth inhibition,[13]; at 33.0 µM,57%
same,growth inhibition,[13]; at 100.0 µM,99% (active)
same,growth inhibition,[14]; at 1.2 µM,10%
same,growth inhibition,[14]; at 3.7 µM,42%
same,growth inhibition,[14]; at 11.0 µM,43%
same,growth inhibition,[14]; at 33.0 µM,67%
same,growth inhibition,[14]; at 100.0 µM,99% (active)
same,growth inhibition,[15]; [17],23%
same,growth inhibition,[15]; [18],99% (active)
same,growth inhibition,[15]; at 50.0 µM,91.5% (active)
same,growth inhibition,[16]; at 1.2 µM,10%
same,growth inhibition,[16]; at 3.7 µM,14%
same,growth inhibition,[16]; at 11.0 µM,24%
same,growth inhibition,[16]; at 33.0 µM,57%
same,growth inhibition,[16]; at 100.0 µM,99% (active)
Nc1ccc(F)cc1S,growth inhibition,[1]; at 1.2 µM,-2%
same,growth inhibition,[1]; at 3.7 µM,-15%
same,growth inhibition,[1]; at 11.0 µM,-11%
same,growth inhibition,[1]; at 33.0 µM,60%
same,growth inhibition,[1]; at 100.0 µM,98% (active)
same,growth inhibition,[2]; at 1.2 µM,-7%
same,growth inhibition,[2]; at 3.7 µM,1%
same,growth inhibition,[2]; at 11.0 µM,6%
same,growth inhibition,[2]; at 33.0 µM,92% (active)
same,growth inhibition,[2]; at 100.0 µM,99% (active)
same,growth inhibition,[3]; at 1.2 µM,-19%
same,growth inhibition,[3]; at 3.7 µM,-19%
same,growth inhibition,[3]; at 11.0 µM,-37%
same,growth inhibition,[3]; at 33.0 µM,55%
same,growth inhibition,[3]; at 100.0 µM,97% (active)
same,growth inhibition,[4]; at 1.2 µM,-15%
same,growth inhibition,[4]; at 3.7 µM,-20%
same,growth inhibition,[4]; at 11.0 µM,12%
same,growth inhibition,[4]; at 33.0 µM,92% (active)
same,growth inhibition,[4]; at 100.0 µM,98% (active)
same,growth inhibition,[5]; at 1.2 µM,-23%
same,growth inhibition,[5]; at 3.7 µM,-40%
same,growth inhibition,[5]; [17],16%
same,growth inhibition,[5]; at 11.0 µM,-14%
same,growth inhibition,[5]; at 33.0 µM,61%
same,growth inhibition,[5]; [18],91% (active)
same,growth inhibition,[5]; at 50.0 µM,51.1%
same,growth inhibition,[5]; at 100.0 µM,98% (active)
same,growth inhibition,[6]; at 1.2 µM,-16%
same,growth inhibition,[6]; at 3.7 µM,-15%
same,growth inhibition,[6]; [17],9%
same,growth inhibition,[6]; at 11.0 µM,8%
same,growth inhibition,[6]; at 33.0 µM,81% (active)
same,growth inhibition,[6]; [18],99% (active)
same,growth inhibition,[6]; at 50.0 µM,85.8% (active)
same,growth inhibition,[6]; at 100.0 µM,98% (active)
same,growth inhibition,[7]; at 1.2 µM,-32%
same,growth inhibition,[7]; at 3.7 µM,-18%
same,growth inhibition,[7]; at 11.0 µM,-14%
same,growth inhibition,[7]; at 33.0 µM,70% (active)
same,growth inhibition,[7]; at 100.0 µM,97% (active)
same,growth inhibition,[8]; [17],31%
same,growth inhibition,[8]; [18],100% (active)
same,growth inhibition,[8]; at 50.0 µM,80.5% (active)
same,growth inhibition,[9]; at 1.2 µM,-70%
same,growth inhibition,[9]; at 3.7 µM,-50%
same,growth inhibition,[9]; at 11.0 µM,-24%
same,growth inhibition,[9]; at 33.0 µM,43%
same,growth inhibition,[9]; at 100.0 µM,94% (active)
same,growth inhibition,[10]; [17],46%
same,growth inhibition,[10]; [18],88% (active)
same,growth inhibition,[10]; at 50.0 µM,85.4% (active)
same,growth inhibition,[11]; at 1.2 µM,-33%
same,growth inhibition,[11]; at 3.7 µM,-15%
same,growth inhibition,[11]; [17],61%
same,growth inhibition,[11]; at 11.0 µM,18%
same,growth inhibition,[11]; at 33.0 µM,73% (active)
same,growth inhibition,[11]; [18],99% (active)
same,growth inhibition,[11]; at 50.0 µM,87.5% (active)
same,growth inhibition,[11]; at 100.0 µM,98% (active)
